“And” between values parts separate entries of the source, which are not always exact repeats. Equal values may be shown once. In all, about 260,000 compounds went through this assay and about 1,500 (0.58%) were called active. Not shown: some 5% with an inconclusive outcome.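 The calls were made as follows: active = inhibition above a set limit at one or more doses, reproduced on every date tested; inconclusive = results disagree between test dates, or hit never tested in dose response; inactive = the rest.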 Not all results are given here. Results with a measured potency or affinity are listed apart.
biological target: Virion infectivity factor (Human immunodeficiency virus type 1 group M subtype B (isolate BH10)) + Virion infectivity factor (Human immunodeficiency virus type 1 group M subtype B (isolate BRU/LAI)) + Virion infectivity factor (Human immunodeficiency virus type 1 group M subtype B (isolate PCV12)) + Virion infectivity factor (Human immunodeficiency virus type 1 group M subtype B (isolate HXB2)) + DNA dC->dU-editing enzyme APOBEC-3G (Homo sapiens) (UniProt P69720+P69721+P69722+P69723+Q9HC16); test: inhibitors of Vif binding to APOBEC3G peptide, primary screen, biochemical, TR-FRET, GST-Vif 1-94, biotin-A3G peptide, dose response retest (AID 1117319); details: active compounds read high;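 also: Vif residues 1-94 fused to GST binding biotinylated APOBEC3G peptide 110-148; 0% = full assay without inhibitor and 100% = GST in place of GST-Vif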

Row | SMILES | inhibition
1 | Cc1ccc2c(C)c(C(=O)NCCc3ccco3)oc2c1C | -1.77% (inactive)
2 | CN(CC(=O)Nc1ccc(Cl)c(C(F)(F)F)c1)C(=O)c1cc(=O)[nH]c2ccccc12 | 1.56% (inactive)
3 | Cc1ccc(C(=O)CCC(=O)Nc2ccc(C)cn2)cc1 | -9.87% (inactive)
4 | Cc1ccnc(NC(=O)CCC(=O)N(CC(=O)NCc2ccccc2)c2ccc3c(c2)OCO3)c1 | 12.1% (inactive)
5 | Cc1cc(C)nc(SCc2cc(=O)c(OC(=O)c3ccc(Cl)c([N+](=O)[O-])c3)co2)n1 | 31.3% (inactive)
6 | CN(c1ccc(C(=O)Nc2ccc(Cl)cn2)cc1)S(=O)(=O)c1ccccc1 | 18.3% (inactive)
7 | CN(C1=C(NC(=O)c2ccccc2)C(=O)c2ccccc2C1=O)C1CCS(=O)(=O)C1 (stereo unspecified) | 23.9% (inactive)
8 | Fc1cccc(NC(=S)N2CCCCC2)c1 | 1.92% (inactive)
9 | Cc1ccc(CC(NC(=O)c2ccccc2)C(=O)N2CCCC2C(=O)O)cc1 (stereo unspecified) | -0.14% (inactive)
10 | O=C(O/N=C1\CCS(=O)(=O)c2sccc21)C1CC1 | -8.69% (inactive)
11 | O=C1C(Cl)=C(NCCc2ccccc2)C(=O)c2ccccc21 | 14.2% (inactive)
12 | Nc1c(Cl)cc2c(c1Oc1ccccc1)C(=O)c1ccccc1C2=O | 7.9% (inactive)
13 | Cc1ccc(NS(=O)(=O)c2ccc(C(=O)N3CCCC(C(F)(F)F)C3)cc2)cc1 (stereo unspecified) | -6.68% (inactive)
14 | O=C1/C(=C/c2ccccn2)SC(=S)N1c1cccc(O)c1 | 1.67% (inactive)
15 | O=C(COc1ccccc1F)Nc1ccc2[nH]c(=O)[nH]c2c1 | -2.63% (inactive)
16 | COC(=O)c1cc(NC(=O)c2cc(-c3ccc(Cl)cc3)oc2C(F)(F)F)ccc1N1CCOCC1 | -11.7% (inactive)
17 | CSCCC(NC(=O)/C(=C/c1ccco1)NC(=O)c1ccc(Br)o1)C(=O)O (stereo unspecified) | 13.7% (inactive)
18 | CC(C)C(NC(=O)/C(=C/c1ccco1)NC(=O)c1ccc(Br)o1)C(=O)O (stereo unspecified) | 25.7% (inactive)
19 | COc1cc(/C(O)=C(\C#N)c2nc3ccccc3[nH]2)cc(OC)c1OC | 3.24% (inactive)
20 | Cc1ccc(Cl)cc1N1CCN(C(=O)COc2ccc(S(=O)(=O)NC(C)C)cc2)CC1 | 6.57% (inactive)
21 | O=C(COc1ccc2c(c1)CCC2)N1CCN(c2ccc(F)cc2)CC1 | 4.96% (inactive)
22 | Cc1cc(C)n(CC(O)COc2ccccc2[N+](=O)[O-])n1 (stereo unspecified) | 10.6% (inactive)
23 | COc1ccc(C2C(C#N)=C(N)Oc3c2oc(CO)cc3=O)cc1 (stereo unspecified) | -2.28% (inactive)
24 | N#CC1=C(N)Oc2c(oc(CO)cc2=O)C1c1cccs1 (stereo unspecified) | 26.6% (inactive)

Row | SMILES | inhibition
25 | O=C(OCC(=O)N1CCc2ccccc21)c1ccccn1 | -3.08% (inactive)
26 | Cc1ccc(S(=O)(=O)N2CCOCC2)cc1C(=O)NC1CCCCC1 | 1.31% (inactive)
27 | CCOC(=O)c1sc2nc(CC(=O)OC)nc(NCc3ccc(Cl)cc3)c2c1C | -0.39% (inactive) and -4.73% (inactive)
28 | CCOC(=O)c1sc2nc(CC(=O)OC)nc(NCc3ccc(F)cc3)c2c1C | -3.02% (inactive)
29 | CC(Oc1cccc(Cl)c1)C(=O)NNC(=O)c1cccnc1 (stereo unspecified) | -4.59% (inactive)
30 | COC(=O)c1ccc(C(=O)OC)c(=O)[nH]1 | 0.04% (inactive)
31 | COC(=O)c1ccc(N)cc1O | -0.17% (inactive)
32 | Cc1nc2nc(-c3ccccc3)[nH]n2c(=O)c1C | 21.8% (inactive)
33 | Cn1c(=O)c2c(-c3ccccc3)n(Cc3ccccn3)cc2n(C)c1=O | -0.87% (inactive)
34 | CC(=O)Nc1ccc(N2C(=O)CC(Sc3nc(C)cc(C)n3)C2=O)cc1 (stereo unspecified) | 2.02% (inactive)
35 | CN(C)S(=O)(=O)c1ccc(N2CCCC2)c(C(=O)Nc2ccc(N3CCOCC3)cc2)c1 | -0.06% (inactive)
36 | CC(=O)NCCc1ccc(C(=O)COC(=O)c2cccn2C)cc1 | -0.53% (inactive)
37 | O=C(N/N=C/c1ccc(Cl)cc1Cl)C1CCN(c2ncc(C(F)(F)F)cc2Cl)CC1 | 0.03% (inactive)
38 | COc1ccc(NC(=O)/C=C/c2cc(Br)ccc2OC)cc1 | -0.44% (inactive)
39 | COc1ccc(OC)c(/C=C/C(=O)c2ccc(Cl)cc2)c1 | -4.03% (inactive)
40 | COc1ccc(C(=O)/C=C/c2ccc(OC)cc2OC)c(O)c1 | -6.99% (inactive)
41 | NNC(=O)/C=C/c1ccc(Cl)cc1Cl | -9.79% (inactive)
42 | COc1cccc(/C=C/C(=O)c2cccc([N+](=O)[O-])c2)c1OC | -0.4% (inactive)
43 | COc1cccc(/C=C/C(=O)c2ccc3c(c2)OCCO3)c1OC | -6.76% (inactive)
44 | CN(C)/C=C/C(=O)/C=C/c1ccc(Cl)cc1Cl | 0.37% (inactive)
45 | COc1ccc(/C=C/C(=O)c2ccccc2)c(OC)c1 | 2.19% (inactive)
46 | Cn1c(=O)c2c(nc(CN3CCN(Cc4ccccc4)CC3)n2Cc2ccc(F)cc2)n(C)c1=O | 8.38% (inactive)
47 | COc1cccc(CNC(=O)CCc2nc3cc(S(=O)(=O)N4CCOCC4)ccc3n2C)c1 | -1.52% (inactive)
48 | COc1ccc(-c2nnc(SCC(=O)c3ccc[nH]3)o2)cc1 | 0.99% (inactive)

Row | SMILES | inhibition
49 | O=C(Oc1ccccc1-c1nnco1)c1ccc(Cl)cc1 | 5.13% (inactive)
50 | COc1ccc(C=CC(=O)c2cc(O)ccc2O)cc1 | -0.99% (inactive)
51 | COc1ccccc1/C=C/C(=O)c1ccccc1 | 3.38% (inactive)
52 | COc1ccccc1C=CC(=O)C=Cc1ccccc1OC | 7.01% (inactive)
53 | COc1ccc(/C=C/C(=O)c2ccc(OC)cc2OC)cc1 | -1.1% (inactive)
54 | Cc1nc(C(=O)N/N=C/c2[nH]ncc2Br)cs1 | 8.49% (inactive)
55 | COc1ccc(O)c(C(=O)c2cnn(S(=O)(=O)c3ccc(C)cc3)c2)c1 | 4.82% (inactive)
56 | CC1(C)CN(c2ccccc2)N(Cc2ccc(F)cc2)C1=O | -1.71% (inactive)
57 | NC(=O)C1(C(=O)O)OC1(c1ccc(Cl)cc1)c1ccccc1Cl (stereo unspecified) | 5.1% (inactive)
58 | COc1cc(NC(=O)c2ccc3c(SCC(=O)O)c4c(nc3c2)CCC4)cc(OC)c1OC | 22.2% (inactive)
59 | CCOc1ccc(NC(=O)c2ccc3c(SCC(=O)O)c4c(nc3c2)CCCC4)cc1 | 2.98% (inactive)
60 | CCN(CC)CCCNC(=O)c1ccc2c(SCC(=O)O)c3c(nc2c1)CCC3 | 27.5% (inactive)
61 | CC(C)CCNC(=O)c1ccc2c(SCC(=O)O)c3c(nc2c1)CCCC3 | 25.7% (inactive)
62 | CN1CCN(C(=O)c2ccc(CN3CCOCC3)cc2)CC1 | -3.34% (inactive)
63 | Cc1cc(NS(=O)(=O)c2ccc(NC(=O)CSc3nnc(-c4ccco4)n3C)cc2)nc(C)n1 | 2.91% (inactive)
64 | O=C(Nc1ccccc1Cl)Nc1ccnn1C1CCN(C(=O)c2cscn2)CC1 | 5.94% (inactive)
65 | C=CCn1c(SCC(=O)NC2CC2)nc2ccccc2c1=O | 1.47% (inactive)
66 | O=C(/C=C/Nc1ccc(Oc2ccccc2)cc1)c1ccco1 | 12.6% (inactive)
67 | O=C(/C=C/Nc1ccc(F)cc1)c1ccco1 | 10.5% (inactive)
68 | NS(=O)(=O)c1ccc(NC(=O)C2CCCN(S(=O)(=O)c3ccc(F)cc3)C2)cc1 (stereo unspecified) | -11.9% (inactive)
69 | Cc1ccc(N(CC(=O)NCc2cccnc2)S(C)(=O)=O)cc1C | -4.47% (inactive)
70 | COc1cccc(N(CC(=O)NCc2cccnc2)S(C)(=O)=O)c1 | -2.81% (inactive)
71 | CN1CCN(c2ccccc2NC(=O)c2ccc(Br)o2)CC1 | 0.41% (inactive)
72 | O=C(Nc1ccccc1N1CCOCC1)c1ccc(Br)o1 | 7.09% (inactive)

Row | SMILES | inhibition
73 | O=C(O)c1cc(-c2ccc(N3CCOCC3)cc2)nn1-c1ccc(F)cc1 | 18.4% (inactive)
74 | Cn1cnc(S(=O)(=O)N2CCc3ccccc32)c1 | 3.79% (inactive)
75 | c1cc2c3c(cccc3c1)NC1(CCCC1)N2 | 2.08% (inactive)
76 | c1cc2c3c(cccc3c1)NC1(CCCCC1)N2 | 10.4% (inactive)
77 | Cc1cc(=O)[nH]c(SCCCOc2ccc3c(c2)CCC3)n1 | -0.15% (inactive)
78 | CCn1nnnc1SCC(=O)NCc1ccco1 | 21.2% (inactive)
79 | CCn1c(SCC(=O)NC(=O)NCc2ccco2)nnc1-c1cccs1 | -5.61% (inactive)
80 | Cn1c(SCC(=O)NCc2ccco2)nnc1-c1cccs1 | -8.22% (inactive)
81 | CC(C)n1nnnc1SCC(=O)NCc1ccco1 | 20% (inactive)
82 | Clc1ccccc1Cc1noc(CN2CCCCC2c2ccccn2)n1 (stereo unspecified) | 2.88% (inactive)
83 | COc1cccc(OCc2nnc(SCC(=O)N3c4ccccc4Sc4ccc(Cl)cc43)o2)c1 | 8.84% (inactive)
84 | O=C(CN(C(=O)Cn1nnc(-c2ccc(F)cc2)n1)c1cnc2ccccc2c1)NCC1CCCO1 (stereo unspecified) | -11.4% (inactive)
85 | Cc1cc(C)n2nc(-c3ccsc3-n3c(C)ccc3C)cc2n1 | 16.4% (inactive)
86 | Cc1cc(=O)n2[nH]c(-c3sccc3-n3c(C)ccc3C)cc2n1 | -3.07% (inactive)
87 | O=C(c1ccccc1)c1n[nH]c(-c2ccccc2)cc1=O | 0.47% (inactive)
88 | CCOC(=O)N1CCC(NC(=O)c2cnn3cccnc23)CC1 | -2.64% (inactive)
89 | O=C(CCSCCC(=O)Nc1c(F)c(F)c(F)c(F)c1F)Nc1c(F)c(F)c(F)c(F)c1F | -9.21% (inactive)
90 | O=C(O)CCCC(=O)Nc1c(F)c(F)c(F)c(F)c1F | 3.4% (inactive)
91 | CN(C)c1nc(NNC(=O)c2ccccc2)nc(N(C)C)n1 | -5.34% (inactive)
92 | C=CCn1c(SCC(=O)c2cccs2)nc2sc(C)c(C)c2c1=O | -46.6% (inactive)
93 | C=CCn1c(SCC(=O)Nc2cc(C)on2)nc2sc(C)c(C)c2c1=O | -2.76% (inactive)
94 | CCN(CC(=O)Nc1c(F)cccc1F)C(=O)c1ccc2c(c1)S(=O)(=O)N=C1CCCCCN12 | -6.51% (inactive)
95 | COc1cc(/C=C/C(=O)OCC(=O)NCC2CCCCC2)ccc1O | -4.25% (inactive)
96 | O=C(/C=C/c1ccc(O)c(O)c1)c1ccccc1O | 13.2% (inactive)
